In the OligoGym collection one finds sensor-assay potency score (higher = more potent) data, which are given here for 36 sequences.
Also: reference of the scale not given here.

The target in the first test is SLC22A8. In words: pooled miR-30 sensor sort-seq; sequence = guide strand. The following applies: shRNA.
TTGCACACCAAGTCCCACTCTG returned a sensor-assay potency score (higher = more potent) of 0.471. On the same count and under the same terms, the figure for TTGAGTTTGAGCTCCTCCAAGC is -1.05. On the same count and under the same terms, the same measure for AACTATAGTAGGCAAAACCGGT: -1.07; for TAATTCACTTGTGTAGAGGAAG: -0.618. With TTCTTCCACACCCATAGCCAAA, the sensor-assay potency score (higher = more potent) was -1.71.

Take TCTGTCACAATGGAGTCCTTGG: the sensor-assay potency score (higher = more potent) is -1.04. On the same count and under the same terms, the figure for TTGAAGACAGCCACCCGCCGGA is -0.0956; for TTCCACATTCAAGATGACGGTG it is -0.373. The same measure, in the same setting: the figure for TTTCCAGACAAGACCAACCAGC is -0.636; for TTTGTTGGAGTTGCACACCAAG it is -1.22. On the same count and under the same terms, the figure for TATAGTAGGCAAAACCGGTAGC is 0.235; for TTCACTTGTGTAGAGGAAGAGG it is -0.683.

The next test has as its target SLC23A2. Described as above. The following applies: shRNA.
The sequence TTCTTGGATTTATAAATCGGGA came in with a sensor-assay potency score (higher = more potent) of -1.08. The same measure, in the same setting: the same measure for TAAATCAATGAACTGCAGGTTA: 0.267; for TTCCGTAGTGTAGATCGCCATG: -1.38.

For the sequence TTGTCTGTAGCAAAGTAGTGAT, the sensor-assay potency score (higher = more potent) was -0.911. Sequence TATGGAACCTTAAACCACGGGG registered a sensor-assay potency score (higher = more potent) of -0.198. Still for that read-out and setting: the figure for TTCTGTCTGAGGTAACTTGGAA is -0.6; for TAATACTAGGAATATTGTCAGC it is -0.987; for TTCTGTTGAACTTCCAGCCTCC it is 0.654. The sequence TTCAACACTTGATCGATTCCTG showed a sensor-assay potency score (higher = more potent) of 0.272. TATGCCATCAAGAACACAGGAG: the sensor-assay potency score (higher = more potent) was 0.397. Sequence TATAAATCATGTCTGATCGCTG gave a sensor-assay potency score (higher = more potent) of 0.473. Consider TAAATCATGTCTGATCGCTGGG, for which the sensor-assay potency score (higher = more potent) stood at 0.763.

In the next test the target is SLC25A18. Described as above. The note with it: shRNA.
Consider TCGAGTTTTCAGAACATCTAGA, for which the sensor-assay potency score (higher = more potent) was -0.0433. TTAACAATGCTAAATCCTCAAG gave a sensor-assay potency score (higher = more potent) of -1.35. In turn, TAAAATACAGAAACAACCCTTC yielded a sensor-assay potency score (higher = more potent) of 0.73. In the case of TTGAGGTAGCACTACAACGCAG, the sensor-assay potency score (higher = more potent) was -1.18.

With TTCTATTGTGACTACCTGTTAA, the sensor-assay potency score (higher = more potent) was -0.81.

Regarding TGAGGTAGCACTACAACGCAGA, the sensor-assay potency score (higher = more potent) is -0.364.

Sequence TTAAGGTTGGCAAACAGTGGGA had a sensor-assay potency score (higher = more potent) of -0.285. The same measure, in the same setting: the same measure for TTCGAGTTTTCAGAACATCTAG: -0.224; for TTGGTCTCAAACTAGGTGCTGA: -0.0245; for TTAAAATACAGAAACAACCCTT: 0.611. Same read-out and setting: the figure for TTTCAGAACATCTAGAGGCGTC is 0.0336. In turn, TCAAACTAGGTGCTGACTCTGA showed a sensor-assay potency score (higher = more potent) of -0.384.
